# Assay results from PubChem BioAssay (EPA / NIEHS).
# Results filed as inconclusive are left out. Calls of active or inactive are those of the source. Rule for the calls, unless noted: active = hit-call score of the fitted dose curve at least 0.9, where 1 is the maximum; inconclusive = response in the unintended direction; inactive = score below 0.9.
# How the values were obtained:
# [1] = ATG_M_19_TRANS: Attagene TRANS-FACTORIAL HepG2 Assay for M19 Transcription Factor (Internal Marker) (AID 2282974); conditions: HepG2 Attagene TRANS-FACTORIAL M19 internal marker reporter
# Summary of the method: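 Measured here: internal-marker reporter transcript from HepG2 cells transfected with MRTUs, harvested at 24 h. cDNA PCR products were 6-FAM labelled by primer extension, cut with HpaI for 2 h at 37 C, and resolved by CE.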
# [2] = ATG_GAL4_TRANS: Attagene TRANS-FACTORIAL HepG2 Assay for GAL4 (Internal Marker) (AID 2282976); conditions: HepG2 Attagene TRANS GAL4 internal marker reporter
# Summary of the method: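 Fluorescence from capillary electrophoresis of labelled RT-PCR products quantifies reporter mRNA induction after 24 h dosing of HepG2 cells carrying transfected GAL4-UAS reporter transcription units. Vehicle DMSO serves as baseline.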
# [3] = molecular target: Glucocorticoid receptor (Homo sapiens) (UniProt P04150); assay: ATG_GR_TRANS: Attagene TRANS-FACTORIAL HepG2 Assay for human Glucocorticoid Receptor (GR) (AID 2282978); conditions: HepG2 Attagene TRANS GR reporter, mRNA transcription;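 note: activators score as hits since higher reporter transcript over DMSO is fitted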
# Summary of the method: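 Measurement of GAL4-UAS-driven reporter mRNA in human HepG2 liver cells 24 h post-dosing, using RT-PCR with fluorescent labelling and capillary electrophoresis; the transfected constructs report exogenous NR-GAL4 chimera activity, fitted upward against DMSO.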
# [4] = ATG_M_06_TRANS: Attagene TRANS-FACTORIAL HepG2 Assay for M06 Transcription Factor (Internal Marker) (AID 2282983); conditions: HepG2 Attagene TRANS M06 internal marker reporter;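 note: reporter transcript level by RT-PCR then capillary electrophoresis fluorescence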
# Summary of the method: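 Human liver HepG2 cells bearing transiently transfected chimeric NR-GAL4 reporter units were treated with chemicals for 24 h. Total RNA was reverse-transcribed, reporter sequences amplified and labelled, then quantified by capillary electrophoresis. Activity was fitted upward relative to DMSO.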
# [5] = molecular target: human RAR-related Orphan Receptor gamma (RORg), RORC (gene 6097) (UniProt P51449); assay: ATG_RORg_TRANS: Attagene TRANS-FACTORIAL HepG2 Assay for human RAR-related Orphan Receptor gamma (RORg) (AID 2283011)
# Summary of the method: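 Activity is scored as increase in GAL4-UAS reporter mRNA over DMSO, detected by fluorescent RT-PCR and capillary electrophoresis in HepG2 cells transiently expressing a RORg-Gal4 chimera, 24 h after dosing.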
# [6] = molecular target: human Thyroid Receptor alpha (THRa1), THRA (gene 7067) (UniProt P10827); assay: ATG_THRa1_TRANS: Attagene TRANS-FACTORIAL HepG2 Assay for human Thyroid Receptor alpha (THRa1) (AID 2283014)
# Summary of the method: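 First, HepG2 cells receive multiple GAL4-UAS reporter units and the chimeric receptor. They are then dosed for 24 h, after which RNA is reverse-transcribed, amplified, labelled, HpaI-cut and sized by capillary electrophoresis; gain relative to DMSO is scored.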
# [7] = molecular target: Oxysterols receptor LXR-beta (Homo sapiens) (UniProt P55055); assay: ATG_LXRb_TRANS: Attagene TRANS-FACTORIAL HepG2 Assay for human Liver X Receptor beta (LXRb) (AID 2282981); conditions: HepG2 Attagene TRANS GAL4-LXRb reporter, mRNA
# Summary of the method: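 After 24 h of chemical treatment, transfected HepG2 cells yield total RNA; reporter cDNA is PCR-amplified, FAM-labelled, HpaI-cut and run on capillary electrophoresis. Signal reflects chimeric LXRb-Gal4 activity on GAL4-UAS reporters.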
# [8] = molecular target: human Peroxisome Proliferator-activated Receptor delta (PPARd), PPARD (gene 5467) (UniProt Q03181); assay: ATG_PPARd_TRANS: Attagene TRANS-FACTORIAL HepG2 Assay for human Peroxisome Proliferator-activated Receptor delta (PPARd) (AID 2283002)
# Summary of the method: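 Read-out is induced reporter mRNA, quantified by RT-PCR with fluorescent labelling and capillary electrophoresis after 24 h dosing. Cells are HepG2 transiently carrying multiple GAL4-UAS reporter units driven by exogenous NR-GAL4 chimeras; DMSO serves as baseline.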
# [9] = molecular target: Peroxisome proliferator-activated receptor gamma (Homo sapiens) (UniProt P37231); assay: ATG_PPARg_TRANS: Attagene TRANS-FACTORIAL HepG2 Assay for human Peroxisome Proliferator-activated Receptor-gamma (PPARg) (AID 2283007)
# Summary of the method: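 Multiplexed reporter transcription units in HepG2, 24 h dosing, reporter transcripts quantified by fluorescent RT-PCR and capillary electrophoresis. Increase over DMSO scored.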
# [10] = molecular target: human RAR-related Orphan Receptor beta (RORb), RORB (gene 6096) (UniProt Q92753); assay: ATG_RORb_TRANS: Attagene TRANS-FACTORIAL HepG2 Assay for human RAR-related Orphan Receptor beta (RORb) (AID 2283010)
# Summary of the method: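 Multiplexed transcription-factor reporter assay: HepG2 cells transiently carrying NR-Gal4/GAL4-UAS constructs, 24 h treatment, mRNA quantified by RT-PCR plus capillary electrophoresis fluorescence; activity scored as induction over DMSO.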
# [11] = CCTE_Harrill_HTTr_Viability_MCF7: CCTE's 6-hour Cell Viability Assessment for the High-Throughput Transcriptomics (HTTr) Platform, in MCF-7 cells cultured in DMEM + 10% fetal bovine serum, Harrill Lab (AID 2284010; active = hit-call score of the fitted dose curve at least 0.9, where 1 is the maximum; inactive = score below 0.9)
# Summary of the method: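 Eight-point concentration series, six-hour exposure. Propidium iodide exclusion imaged to assess membrane integrity as a cytotoxicity readout; bidirectional fitting was done with DMSO as negative control and activity baseline.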
# [12] = CCTE_Harrill_HTTr_Apoptosis_MCF7: CCTE's 6-hour Apoptosis Assessment for the High-Throughput Transcriptomics (HTTr) Platform, in MCF-7 cells cultured in DMEM + 10% fetal bovine serum, Harrill Lab (AID 2284011; active = hit-call score of the fitted dose curve at least 0.9, where 1 is the maximum; inactive = score below 0.9)
# Summary of the method: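 Cells are dosed with test chemicals at eight concentrations and imaged 6 hours later for caspase-3/7 activity using a green fluorogenic detection reagent. Activity is fitted in both directions against DMSO controls.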
# [13] = ATG_VDRE_CIS: Attagene CIS-FACTORIAL HepG2 Assay for human Vitamin D Receptor Element (VDRE) (AID 2282968; active = hit-call score of the fitted dose curve at least 0.9, where 1 is the maximum; inactive = score below 0.9); conditions: HepG2 VDRE cis-reporter transcription, actives raise or lower the signal
# Summary of the method: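 Measures endogenous factor activity through cis-element-driven reporter transcripts in transiently transfected HepG2. Cells are treated 24 h; reporter mRNA is quantified by RT-PCR and capillary electrophoresis; fitting is bidirectional.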
# [14] = molecular target: Nuclear receptor subfamily 1 group I member 3 (Homo sapiens) (UniProt Q14994); assay: ATG_CAR_TRANS: Attagene TRANS-FACTORIAL HepG2 Assay for human Constitutive Androstane Receptor (CAR) (AID 2282969); conditions: HepG2 Attagene TRANS-FACTORIAL CAR reporter;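 note: activators raise reporter mRNA above DMSO so AC50 marks induction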
# Summary of the method: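 Signal is reporter mRNA induction relative to DMSO, measured 24 h after dosing by RT-PCR with fluorescent primer extension and capillary electrophoresis. Human HepG2 liver cells carried transiently transfected chimeric NR-Gal4/GAL4-UAS reporter constructs.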
# [15] = molecular target: Bile acid receptor (Homo sapiens) (UniProt Q96RI1); assay: ATG_FXR_TRANS: Attagene TRANS-FACTORIAL HepG2 Assay for Farnesoid X Receptor (FXR) (AID 2282979); conditions: HepG2 Attagene TRANS FXR-GAL4 reporter transcription;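 note: hits raise reporter mRNA above DMSO so AC50 marks FXR activation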
# Summary of the method: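 Chimeric FXR-GAL4 activity in transiently transfected human HepG2 liver cells is scored as induction of reporter mRNA after 24 h of dosing. Detection uses RT-PCR with fluorescent labelling and capillary electrophoresis, with DMSO serving as baseline.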
# [16] = molecular target: Oxysterols receptor LXR-alpha (Homo sapiens) (UniProt Q13133); assay: ATG_LXRa_TRANS: Attagene TRANS-FACTORIAL HepG2 Assay for human Liver X Receptor alpha (LXRa) (AID 2282980); conditions: HepG2 Attagene TRANS reporter, LXRa transactivation
# Summary of the method: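 Transient HepG2 transfectants, 24 h dosing, RT-PCR/CE mRNA reporter quantitation; gain-of-signal vs DMSO.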
# [17] = ATG_NF_kB_CIS: Attagene CIS-FACTORIAL HepG2 Assay for human Nuclear Factor Kappa B (NF-kB) (AID 2282991; active = hit-call score of the fitted dose curve at least 0.9, where 1 is the maximum; inactive = score below 0.9); conditions: HepG2 Attagene cis-factorial NF-kB reporter mRNA; actives raise or lower the signal
# Summary of the method: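 HepG2, transient multi-reporter transfection, cis promoter elements (endogenous TFs). 24 h exposure. Total RNA → RT → PCR → 6-FAM label → HpaI → CE. Gain/loss vs DMSO.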
# [18] = molecular target: human Vitamin D Receptor (VDR), VDR (gene 7421) (UniProt P11473); assay: ATG_VDR_TRANS: Attagene TRANS-FACTORIAL HepG2 Assay for human Vitamin D Receptor (VDR) (AID 2283022)
# Summary of the method: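 Fluorescence of labelled reporter cDNA fragments, resolved by capillary electrophoresis, gives mRNA induction after 24 h treatment of HepG2 cells carrying transfected Gal4-fusion reporter units. Activity is fitted in the positive direction with DMSO as baseline.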
# [19] = TOX21_p53_BLA_p4_viability: Viability Assessment in the Tox21 HCT-116 p53 Agonism Beta-lactamase Assay, Phase 4 (AID 2283597);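 note: hits lower the luminescence signal meaning cytotoxicity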
# Summary of the method: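 Viability is taken as cellular ATP: after 16 h compound exposure of HCT116 cells and a 2 h room-temperature CCF4-AM substrate step, CellTiter-Glo reagent is added and luminescence is measured 30 min later.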
# [20] = molecular target: Nuclear receptor subfamily 4 group A member 2 (Homo sapiens) (UniProt P43354); assay: ATG_NURR1_TRANS: Attagene TRANS-FACTORIAL HepG2 Assay for human Nuclear Receptor Related Protein 1 (NURR1) (AID 2282985); conditions: HepG2 Attagene TRANS reporter, mRNA readout
# Summary of the method: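 Measures transcriptional activation by an exogenous NR-Gal4 chimera in transfected HepG2 liver cells. After 24 h, reporter RNA is reverse-transcribed, amplified and resolved by capillary electrophoresis; DMSO defines baseline.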
# Sequence of Nuclear receptor subfamily 1 group I member 3 (Homo sapiens) (Q14994 whole entry, looked up, the tested form may be a part): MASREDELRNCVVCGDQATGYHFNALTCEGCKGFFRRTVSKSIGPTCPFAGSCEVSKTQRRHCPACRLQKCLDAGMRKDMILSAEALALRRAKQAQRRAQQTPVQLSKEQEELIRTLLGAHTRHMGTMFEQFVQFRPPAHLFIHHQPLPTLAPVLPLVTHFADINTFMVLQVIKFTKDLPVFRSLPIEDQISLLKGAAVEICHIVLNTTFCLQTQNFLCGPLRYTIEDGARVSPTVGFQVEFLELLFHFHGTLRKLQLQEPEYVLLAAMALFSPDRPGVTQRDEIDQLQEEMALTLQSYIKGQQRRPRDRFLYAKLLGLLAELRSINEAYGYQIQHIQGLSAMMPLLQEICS
# Sequence of human RAR-related Orphan Receptor gamma (RORg), RORC (gene 6097) (P51449 whole entry, looked up, the tested form may be a part): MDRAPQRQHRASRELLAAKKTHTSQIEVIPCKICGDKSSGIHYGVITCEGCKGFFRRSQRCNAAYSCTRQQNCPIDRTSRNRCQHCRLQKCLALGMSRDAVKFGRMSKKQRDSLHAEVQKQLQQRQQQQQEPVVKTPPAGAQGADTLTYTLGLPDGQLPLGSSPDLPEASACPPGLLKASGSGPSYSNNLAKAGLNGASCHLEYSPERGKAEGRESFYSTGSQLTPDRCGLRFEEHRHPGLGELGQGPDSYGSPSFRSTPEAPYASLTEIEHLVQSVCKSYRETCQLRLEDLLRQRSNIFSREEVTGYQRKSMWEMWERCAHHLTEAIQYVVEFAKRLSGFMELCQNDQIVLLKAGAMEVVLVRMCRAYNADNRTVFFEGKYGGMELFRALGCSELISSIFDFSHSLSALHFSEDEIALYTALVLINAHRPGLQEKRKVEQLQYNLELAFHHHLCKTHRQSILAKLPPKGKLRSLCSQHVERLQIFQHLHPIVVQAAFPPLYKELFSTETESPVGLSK
# Sequence of Peroxisome proliferator-activated receptor gamma (Homo sapiens) (P37231 whole entry, looked up): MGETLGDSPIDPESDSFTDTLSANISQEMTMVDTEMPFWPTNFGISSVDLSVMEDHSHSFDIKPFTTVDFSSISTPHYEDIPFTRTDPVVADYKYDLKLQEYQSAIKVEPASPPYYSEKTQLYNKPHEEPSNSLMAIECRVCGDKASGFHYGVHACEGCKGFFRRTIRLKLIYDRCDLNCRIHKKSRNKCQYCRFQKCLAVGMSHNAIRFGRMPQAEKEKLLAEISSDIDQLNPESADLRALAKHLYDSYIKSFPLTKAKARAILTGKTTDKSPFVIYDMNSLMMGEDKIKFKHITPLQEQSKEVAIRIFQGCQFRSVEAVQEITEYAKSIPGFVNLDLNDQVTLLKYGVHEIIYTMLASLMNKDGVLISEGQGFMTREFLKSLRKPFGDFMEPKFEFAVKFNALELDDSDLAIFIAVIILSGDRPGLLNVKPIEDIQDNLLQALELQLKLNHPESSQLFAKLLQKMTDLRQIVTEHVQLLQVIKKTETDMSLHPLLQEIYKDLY
# Sequence of human Thyroid Receptor alpha (THRa1), THRA (gene 7067) (P10827 whole entry, looked up, the tested form may be a part): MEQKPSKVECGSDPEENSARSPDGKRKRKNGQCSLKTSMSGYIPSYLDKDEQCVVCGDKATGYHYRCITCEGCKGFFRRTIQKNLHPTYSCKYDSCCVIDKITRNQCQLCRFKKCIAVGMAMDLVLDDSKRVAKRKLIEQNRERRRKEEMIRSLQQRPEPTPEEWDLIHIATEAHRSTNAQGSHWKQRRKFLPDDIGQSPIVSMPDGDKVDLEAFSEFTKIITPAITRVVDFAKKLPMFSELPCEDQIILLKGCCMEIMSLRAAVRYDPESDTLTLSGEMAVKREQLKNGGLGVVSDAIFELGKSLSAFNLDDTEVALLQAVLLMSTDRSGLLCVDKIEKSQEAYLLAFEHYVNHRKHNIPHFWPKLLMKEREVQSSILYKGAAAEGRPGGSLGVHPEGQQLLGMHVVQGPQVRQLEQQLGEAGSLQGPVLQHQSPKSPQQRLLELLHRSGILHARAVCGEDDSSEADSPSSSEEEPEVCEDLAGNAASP
# Sequence of Bile acid receptor (Homo sapiens) (Q96RI1 whole entry, looked up, the tested form may be a part): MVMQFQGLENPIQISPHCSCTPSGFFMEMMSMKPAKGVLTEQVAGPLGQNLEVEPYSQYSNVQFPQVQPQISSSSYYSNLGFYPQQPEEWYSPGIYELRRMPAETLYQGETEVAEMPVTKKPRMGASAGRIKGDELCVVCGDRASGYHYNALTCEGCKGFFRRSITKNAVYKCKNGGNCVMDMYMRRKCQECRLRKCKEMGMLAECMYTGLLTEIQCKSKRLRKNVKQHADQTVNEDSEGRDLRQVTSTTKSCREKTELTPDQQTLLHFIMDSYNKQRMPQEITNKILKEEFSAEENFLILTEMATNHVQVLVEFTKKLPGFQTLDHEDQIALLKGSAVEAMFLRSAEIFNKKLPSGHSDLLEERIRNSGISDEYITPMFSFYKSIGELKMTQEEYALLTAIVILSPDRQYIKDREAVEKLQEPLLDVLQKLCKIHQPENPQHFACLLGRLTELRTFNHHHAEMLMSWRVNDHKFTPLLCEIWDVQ
# Sequence of Glucocorticoid receptor (Homo sapiens) (P04150 whole entry, looked up, the tested form may be a part): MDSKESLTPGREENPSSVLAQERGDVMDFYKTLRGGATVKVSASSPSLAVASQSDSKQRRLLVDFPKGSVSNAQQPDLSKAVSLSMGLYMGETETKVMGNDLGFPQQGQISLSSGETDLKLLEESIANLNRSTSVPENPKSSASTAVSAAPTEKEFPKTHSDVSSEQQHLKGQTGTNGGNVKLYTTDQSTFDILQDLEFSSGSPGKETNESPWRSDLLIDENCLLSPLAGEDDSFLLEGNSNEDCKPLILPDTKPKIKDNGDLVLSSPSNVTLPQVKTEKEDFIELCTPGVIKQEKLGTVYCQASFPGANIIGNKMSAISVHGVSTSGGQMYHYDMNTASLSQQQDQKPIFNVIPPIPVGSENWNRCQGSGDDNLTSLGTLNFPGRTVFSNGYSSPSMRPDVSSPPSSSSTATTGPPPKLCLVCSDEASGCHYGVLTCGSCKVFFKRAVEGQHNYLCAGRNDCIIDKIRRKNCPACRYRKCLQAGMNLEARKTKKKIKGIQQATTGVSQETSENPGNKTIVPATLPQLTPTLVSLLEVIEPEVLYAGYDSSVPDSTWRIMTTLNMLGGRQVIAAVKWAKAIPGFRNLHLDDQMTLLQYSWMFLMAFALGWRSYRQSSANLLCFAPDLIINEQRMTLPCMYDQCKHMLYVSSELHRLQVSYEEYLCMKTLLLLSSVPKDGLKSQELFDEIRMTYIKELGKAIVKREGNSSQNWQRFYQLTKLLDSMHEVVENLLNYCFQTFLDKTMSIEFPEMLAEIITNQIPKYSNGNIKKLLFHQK
# Sequence of Nuclear receptor subfamily 4 group A member 2 (Homo sapiens) (P43354 whole entry, looked up, the tested form may be a part): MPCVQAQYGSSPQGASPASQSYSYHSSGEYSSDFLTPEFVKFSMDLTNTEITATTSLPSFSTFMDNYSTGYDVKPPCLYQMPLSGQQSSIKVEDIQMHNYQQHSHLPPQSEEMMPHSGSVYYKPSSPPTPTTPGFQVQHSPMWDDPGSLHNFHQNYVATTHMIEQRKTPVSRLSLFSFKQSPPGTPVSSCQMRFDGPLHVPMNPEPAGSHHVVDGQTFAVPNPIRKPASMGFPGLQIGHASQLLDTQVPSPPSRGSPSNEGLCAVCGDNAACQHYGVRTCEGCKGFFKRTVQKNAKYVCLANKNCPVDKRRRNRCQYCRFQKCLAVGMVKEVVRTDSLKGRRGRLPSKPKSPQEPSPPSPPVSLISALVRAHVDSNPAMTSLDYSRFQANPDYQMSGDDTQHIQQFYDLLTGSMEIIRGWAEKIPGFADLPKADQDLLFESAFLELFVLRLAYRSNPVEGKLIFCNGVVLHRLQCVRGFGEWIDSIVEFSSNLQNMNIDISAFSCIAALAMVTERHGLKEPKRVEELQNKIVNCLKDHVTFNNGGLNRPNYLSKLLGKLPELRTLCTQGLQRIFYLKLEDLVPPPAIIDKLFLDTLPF
# Sequence of Oxysterols receptor LXR-alpha (Homo sapiens) (Q13133 whole entry, looked up): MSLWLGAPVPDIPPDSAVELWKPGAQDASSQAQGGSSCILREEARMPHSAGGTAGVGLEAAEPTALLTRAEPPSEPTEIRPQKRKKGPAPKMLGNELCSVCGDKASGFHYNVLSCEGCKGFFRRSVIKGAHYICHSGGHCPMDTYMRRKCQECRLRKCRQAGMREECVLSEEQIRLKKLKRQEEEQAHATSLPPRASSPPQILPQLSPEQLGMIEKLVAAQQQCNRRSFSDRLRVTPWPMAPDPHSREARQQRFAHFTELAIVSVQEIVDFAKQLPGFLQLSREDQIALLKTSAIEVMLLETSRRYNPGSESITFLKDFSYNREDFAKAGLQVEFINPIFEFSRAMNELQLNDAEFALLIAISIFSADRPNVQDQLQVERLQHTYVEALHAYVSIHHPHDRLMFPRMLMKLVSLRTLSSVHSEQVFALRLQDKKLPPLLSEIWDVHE
# Sequence of human Peroxisome Proliferator-activated Receptor delta (PPARd), PPARD (gene 5467) (Q03181 whole entry, looked up, the tested form may be a part): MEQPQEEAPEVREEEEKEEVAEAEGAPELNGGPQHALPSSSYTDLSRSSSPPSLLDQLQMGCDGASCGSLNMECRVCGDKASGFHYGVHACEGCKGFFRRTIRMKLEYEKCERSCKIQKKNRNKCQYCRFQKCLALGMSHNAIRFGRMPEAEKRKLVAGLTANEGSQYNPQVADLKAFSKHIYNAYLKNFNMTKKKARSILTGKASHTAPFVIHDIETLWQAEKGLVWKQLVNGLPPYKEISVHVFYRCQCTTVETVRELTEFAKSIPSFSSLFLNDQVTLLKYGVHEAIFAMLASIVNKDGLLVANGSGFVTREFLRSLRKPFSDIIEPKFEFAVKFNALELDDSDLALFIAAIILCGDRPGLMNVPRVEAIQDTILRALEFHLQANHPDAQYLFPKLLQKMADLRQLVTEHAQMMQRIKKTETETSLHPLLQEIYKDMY
structure (smiles),measurement,setting,value
CC=CC(=O)O,outcome,[1],inactive
same,outcome,[2],inactive
same,outcome,[3],inactive
same,outcome,[4],inactive
same,outcome,[5],inactive
same,outcome,[6],inactive
O=C(Oc1ccccc1)c1ccccc1,outcome,[1],inactive
same,outcome,[7],inactive
same,outcome,[8],inactive
same,outcome,[9],inactive
same,outcome,[10],inactive
same,outcome,[5],inactive
same,outcome,[6],inactive
same,outcome,[11],inactive
same,outcome,[12],inactive
COC(=O)[C@]1(C)CCC[C@@]2(C)[C@H]1CC=C1C=C(C(C)C)CC[C@@H]12,AC50,[13],26.4 µM (active)
same,outcome,[14],inactive
same,AC50,[15],33 µM (active)
same,outcome,[16],inactive
same,outcome,[7],inactive
same,outcome,[17],inactive
same,outcome,[18],inactive
same,outcome,[19],inactive
CCCCCCOC(=O)CCCCCCCC(=O)OCCCCCC,outcome,[13],inactive
same,outcome,[14],inactive
same,outcome,[1],inactive
same,outcome,[2],inactive
same,outcome,[3],inactive
same,outcome,[16],inactive
same,outcome,[7],inactive
same,outcome,[20],inactive
same,outcome,[8],inactive
same,outcome,[6],inactive
same,outcome,[18],inactive
O=C(C1CCCCC1)N1CC(=O)N2CCc3ccccc3C2C1 (centres undefined),AC50,[13],13.7 µM (active)
same,outcome,[3],inactive
same,outcome,[4],inactive
same,outcome,[20],inactive
same,outcome,[17],inactive
same,outcome,[9],inactive
same,outcome,[18],inactive
same,outcome,[11],inactive
same,outcome,[12],inactive
CC/C=C\CCCCCO,outcome,[14],inactive
same,outcome,[2],inactive
same,outcome,[3],inactive
same,outcome,[8],inactive
same,outcome,[5],inactive
same,outcome,[6],inactive
same,outcome,[19],inactive
CC(O)(P(=O)(O)O)P(=O)(O)O,outcome,[2],inactive
same,outcome,[16],inactive
same,outcome,[4],inactive
same,outcome,[6],inactive
CCOc1ccc2c(c1)C(C)CC(C)(C)N2 (centres undefined),AC50,[13],34 µM (active)
same,outcome,[14],inactive
same,outcome,[1],inactive
same,outcome,[15],inactive
same,AC50,[16],14.5 µM (active)
same,outcome,[7],inactive
same,outcome,[4],inactive
same,outcome,[20],inactive
same,outcome,[8],inactive
same,outcome,[9],inactive
same,outcome,[18],inactive
C=CC(C)(CCC=C(C)C)OC(=O)c1ccccc1 (centres undefined),outcome,[3],inactive
same,outcome,[15],inactive
same,outcome,[4],inactive
same,outcome,[20],inactive
same,outcome,[17],inactive
same,outcome,[6],inactive
CC1(C)S[C@@H]2[C@H](NC(=O)[C@H](N)c3ccccc3)C(=O)N2[C@H]1C(=O)O,outcome,[2],inactive
same,outcome,[3],inactive
same,outcome,[16],inactive
same,outcome,[7],inactive
same,outcome,[20],inactive
same,outcome,[9],inactive
same,outcome,[10],inactive
same,outcome,[5],inactive
same,outcome,[6],inactive
same,outcome,[19],inactive
CC(=O)c1nccs1,outcome,[13],inactive
same,outcome,[14],inactive
same,outcome,[1],inactive
same,outcome,[3],inactive
same,outcome,[16],inactive
same,outcome,[7],inactive
same,outcome,[9],inactive
same,outcome,[6],inactive
O=C(O)c1ccccc1C(=O)O,outcome,[2],inactive
same,outcome,[3],inactive
same,outcome,[7],inactive
same,outcome,[4],inactive
same,outcome,[20],inactive
same,outcome,[17],inactive
same,outcome,[8],inactive
same,outcome,[5],inactive
same,outcome,[6],inactive
same,outcome,[19],inactive
C/C=C(\C)C(=O)OCC/C=C\CC,outcome,[13],inactive
same,outcome,[14],inactive
same,outcome,[1],inactive
same,outcome,[2],inactive
same,outcome,[15],inactive
same,outcome,[16],inactive
same,outcome,[20],inactive
same,outcome,[17],inactive
same,outcome,[5],inactive
same,outcome,[18],inactive
C1=CCC=C1,outcome,[2],inactive
same,outcome,[6],inactive
N#CCN(CC#N)CCN(CC#N)CC#N,outcome,[1],inactive
same,outcome,[2],inactive
same,outcome,[3],inactive
same,outcome,[4],inactive
same,outcome,[18],inactive
O=C(OCc1ccccc1)c1ccccc1,outcome,[13],inactive
same,outcome,[1],inactive
same,outcome,[2],inactive
same,outcome,[3],inactive
same,outcome,[16],inactive
same,outcome,[4],inactive
same,outcome,[20],inactive
same,outcome,[17],inactive
same,outcome,[9],inactive
same,outcome,[6],inactive
same,outcome,[18],inactive
same,outcome,[11],inactive
same,outcome,[12],inactive
